Screening results: PubChem BioAssay, National Center for Advancing Translational Sciences (NCATS)
FBPA coupling cs: coupling enzyme interference in Giardia aldolase counter-screen | coupling enzyme system counterscreen, AmpLite Red fluorescence | activity change, negative = inhibition, % at 58.2 µM, hits read low | hit rate 0.67% among 290,000 | AID 2472; in the data active = activity change below about -30%
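Final compound at 57.5 uM, incubated 10 min at RT with coupling enzyme reagent (glyceraldehyde-3-phosphate), then 20 min with substrate and AmpLite Red detection. Fluorescence read at 525/598 nm; tests interference with the coupling assay, not aldolase inhibition.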
PLK1 PBD block: PLK1 (human) polo-box domain binding inhibition; hit rate 2.8% among 360,000; Plk1 PBD binding of FITC phosphopeptide, fluorescence polarization; Potency, µM, hits mostly inhibitors; P53350; note: series mostly up to about 57 µM; nearly all actives have a fitted effect of over 65% in size
GALK inh: galactokinase (human) inhibition; hit rate 0.007% among 270,000; AID 1868; Purified GALK, Kinase-Glo residual ATP luminescence; Potency, µM (doses to about 57.5 µM), hits mostly inhibitors
Target sequence (P51570 whole entry, looked up): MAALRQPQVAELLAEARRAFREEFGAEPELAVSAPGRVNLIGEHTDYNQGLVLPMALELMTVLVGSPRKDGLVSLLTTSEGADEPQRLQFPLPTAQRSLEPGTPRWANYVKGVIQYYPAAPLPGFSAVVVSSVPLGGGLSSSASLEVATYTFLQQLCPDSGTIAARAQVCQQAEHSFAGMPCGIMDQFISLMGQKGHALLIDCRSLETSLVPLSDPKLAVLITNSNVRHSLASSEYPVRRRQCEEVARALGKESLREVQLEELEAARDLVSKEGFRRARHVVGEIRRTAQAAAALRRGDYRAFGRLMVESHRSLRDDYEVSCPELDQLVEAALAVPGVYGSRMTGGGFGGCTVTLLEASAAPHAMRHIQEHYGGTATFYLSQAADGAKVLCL
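Luminescence from leftover ATP (Ultra-Glo luciferase/luciferin) served as read-out after a 1 h room-temperature reaction of 5 nM GALK with 35 uM ATP and 100 uM galactose.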
USP2a block: USP2a (human) protease inhibition; USP2 core, Ub-CHOP2 coupled fluorogenic reporter, 485/531; O75604; Potency, µM (highest dose often 38.3 µM), most hits filed as inhibitors; hit rate 0.01% among 330,000
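USP2 core (10nM final) preincubated 30min RT with compound in 20mM Tris-HCl pH 8.0, 2mM CaCl2, 2mM beta-mercaptoethanol, 0.05% CHAPS; 25nM Ub-CHOP2 plus 25nM reporter substrate added, fluorescence (Ex485/Em531) read after 60min.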
USP1-UAF1 inh: USP1/UAF1 (human) deubiquitinase inhibition | recombinant USP1/UAF1, Ub-Rhodamine cleavage fluorescence | Potency, µM (highest dose often 57.1 µM), actives largely listed as inhibitors | hit rate 0.23% among 390,000; note: nearly all actives have a fitted effect of over 60% in size
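USP1/UAF1 complex at 1 nM was preincubated with compound for 15 min at room temperature, then Ub-Rho substrate (150nM final) was added. Fluorescence (480/540 nm) was read kinetically, 6 reads every 60 seconds.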
VDR inhibitor: vitamin D3 receptor (human) inhibition | VDR-SRC2-3 peptide fluorescence polarization, 2 h | hit rate 0.93% among 400,000 | P11473 | Potency, µM, actives largely listed as inhibitors
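The screen uses fluorescence polarization to detect compounds that interfere with recruitment of the SRC2-3 coactivator peptide to VDR; plates are read after 2 h at room temperature.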
Of the large screens only hits and unclear results are named; the others gave an inactive call; ! = not confirmed by another sample. Hits are enriched below; roughly 3.2% of the tested compounds scored in any of these assays. Unless noted, calls come from the whole dose curve; as a rule, active = well fitted curve in the direction sought with a large enough effect; inconclusive = small, poorly fitted or top-dose-only effect, or another doubt; inactive = no such curve, though single readings can be large; an effect the other way counts as inactive or inconclusive.

O=S(=O)(c1cccc2ccccc12)N1CCN(c2nc(-c3cccs3)nc3ccccc23)CC1	none (no result: FBPA coupling cs, PLK1 PBD block, GALK inh, USP2a block, USP1-UAF1 inh)
COc1ccc(CNC(=O)c2ccc3ccccc3n2)cc1OC	none
O=C(CCCc1ccccc1)Nc1ccccc1[N+](=O)[O-]	PLK1 PBD block 3.4µM, VDR inhibitor 20µM (no result: GALK inh)
C=CCSc1n[nH]c(-c2ccc(OCCC)cc2)n1	none
C=CCOC(=O)C(=O)/C=C/c1ccc2c(c1)Cc1ccccc1-2	PLK1 PBD block inconclusive, VDR inhibitor 22µM
CCC(C)c1ccc(-n2c(=O)c3ccccc3n3c(=S)[nH]nc23)cc1 (stereo unspecified)	PLK1 PBD block 21µM
COCCNC(=O)CCC(=O)NNc1nc2ccccc2c2nc(C)nn12	none
Cc1cc(N2C(=O)C(O)=C(C(=O)c3ccc(C)o3)C2c2cccc(Oc3ccccc3)c2)no1 (stereo unspecified)	PLK1 PBD block 24µM, VDR inhibitor inconclusive
COCCN(CC(=O)NC1CCCCC1)C(=O)CSc1nc2ccccc2o1	none
Cn1cnc([N+](=O)[O-])c1S(=O)(=O)Oc1cccc2ccccc12	PLK1 PBD block 8.4µM, USP1-UAF1 inh inconclusive, VDR inhibitor inconclusive (no result: FBPA coupling cs, GALK inh, USP2a block)
O=C1C(=C2CCCCC2)SC(=S)N1Cc1ccco1	PLK1 PBD block 21µM, VDR inhibitor inconclusive
COC(=O)c1c(NC(=O)Cc2ccccc2)sc2c1CC(C)(C)NC2(C)C	PLK1 PBD block 23.8µM (no result: GALK inh)
C=CCSc1nnc(NC(=O)c2cccc(S(=O)(=O)N(C)c3ccccc3)c2)s1	none
COc1ccc(N(C(C)C(=O)NN=C2CCCCCCC2)S(C)(=O)=O)cc1 (stereo unspecified)	PLK1 PBD block 27µM
COc1ccc(-c2nnc(SCc3ccccn3)n2C)cc1	PLK1 PBD block 29.9µM
COCCNC(=S)NNc1ccccc1[N+](=O)[O-]	PLK1 PBD block 15µM, VDR inhibitor inconclusive
COc1ccc(NC(C)=O)cc1NC(=O)c1cccc(C(F)(F)F)c1	none
CCc1cccc(C)c1NC(=O)CCCn1c(=O)c2cccn2c2cccnc21	PLK1 PBD block 24µM, VDR inhibitor inconclusive (no result: FBPA coupling cs)
CCC1=NN2C(=N)/C(=C/c3ccc(OS(=O)(=O)c4ccccc4)cc3)C(=O)N=C2S1	PLK1 PBD block inconclusive, VDR inhibitor inconclusive
Cc1cccc(C(=O)NC(=S)NNC(=O)COc2ccc(Cl)cc2)c1	PLK1 PBD block 27µM
O=C(C[C@@H]1C/C=C\C[C@@H](Cc2ccc(F)cc2)C(=O)OC[C@H]2CCCN2C1=O)N[C@H](CO)Cc1ccccc1	none (no result: FBPA coupling cs, GALK inh)
CC(C)OC(=O)c1ccc(N2CCN(c3ccc(F)cc3)CC2)nc1	PLK1 PBD block 27µM, VDR inhibitor inconclusive
COC(=O)Oc1ccc(/C=N/NC(=O)CN(c2ccccc2Br)S(C)(=O)=O)cc1OC	none
COc1cccc(-n2c(SCC(=O)N3c4ccccc4CC3C)nnc2-c2ccco2)c1 (stereo unspecified)	none
O=C(c1ccc(Cl)c([N+](=O)[O-])c1)N(Cc1ccc(Cl)cc1)C1CCS(=O)(=O)C1 (stereo unspecified)	none
Cc1ccc2[nH]c(=O)c(CN(C)C(=O)c3cccs3)cc2c1	PLK1 PBD block 30µM
O=C(Oc1ccc(C(=S)N2CCOCC2)cc1)c1ccc(Br)cc1	none
N#Cc1nc(-c2ccc(Cl)cc2)oc1NCc1ccco1	PLK1 PBD block 27µM
Cc1cc(NS(=O)(=O)c2ccc(Nc3nc(-c4sc(C)nc4C)cs3)cc2)no1	none (no result: PLK1 PBD block, USP1-UAF1 inh, VDR inhibitor)
CCS(=O)(=O)c1c([N+](=O)[O-])ncn1C	none
COc1ccc(-c2coc3cc(OC(C)=O)ccc3c2=S)cc1	PLK1 PBD block 12µM, VDR inhibitor inconclusive (no result: FBPA coupling cs, GALK inh, USP2a block)
CNC(=S)N1CCc2cc(OC)c(OC)cc2C1COc1ccc(OC)cc1 (stereo unspecified)	none
CC1=CN2C(=N)/C(=C/c3ccc([N+](=O)[O-])o3)C(=O)N=C2S1	FBPA coupling cs -32, PLK1 PBD block inconclusive, USP1-UAF1 inh inconclusive, VDR inhibitor inconclusive
COc1ccc(C2NC(=O)C(C#N)=C(S)N2c2ccccc2)cc1OC (stereo unspecified)	VDR inhibitor 45µM
CCOC(=O)C1CCN(C(=O)c2cc3c(=O)n4ccccc4nc3n2C)CC1	none
Nc1ccc2nc(SCC(=O)c3ccccc3)sc2c1	none
COc1ccccc1C(=O)NC(C)c1ccccc1 (stereo unspecified)	none
Cc1ccc(C)c(Cn2c(=O)n(CCCC(=O)NCc3ccco3)c(=O)c3ccccc32)c1	none (no result: GALK inh)
Cc1ccc(NC(=S)N2CCN(C)CC2)c(C)c1	none
CCc1c(C)sc(NC(=O)c2noc(C)c2[N+](=O)[O-])c1C#N	PLK1 PBD block 34µM, VDR inhibitor inconclusive
O=c1c2c([N+](=O)[O-])cc([N+](=O)[O-])cc2sn1-c1ccc(Br)cc1	PLK1 PBD block 2.7µM, VDR inhibitor 25µM
COc1ccc(OC)c(/C=C2\N=C(c3ccccc3)OC2=O)c1	PLK1 PBD block 12µM, USP1-UAF1 inh inconclusive
CC(=O)Nc1nc(=S)n(-c2ccccc2)[nH]1	PLK1 PBD block 27µM
CCCc1cc(=O)oc2cc(OCC(=O)Nc3ccccn3)ccc12	none (no result: FBPA coupling cs)
CN(C)CCN(C(=O)c1ccc(S(=O)(=O)N(C)CC2CCCO2)cc1)c1nc2cc3c(cc2s1)OCO3 (stereo unspecified)	none
Nc1ccc2ncccc2c1N	FBPA coupling cs -39.7, USP1-UAF1 inh inconclusive
CC(C)(C)Cc1nnc(NC(=O)Cc2ccc([N+](=O)[O-])cc2)s1	PLK1 PBD block 5.3µM, VDR inhibitor inconclusive
CC(C)c1nc(=S)n(-c2ccccc2)[nH]1	none
CCn1c(SCC(=O)c2cc(OC)ccc2OC)nc2c1c(=O)n(C)c(=O)n2C	none (no result: PLK1 PBD block, USP1-UAF1 inh, VDR inhibitor)
Cc1ccc(NC2=C(NCCO)C(=O)c3ccccc3C2=O)cc1	FBPA coupling cs -48, USP1-UAF1 inh 14µM, VDR inhibitor inconclusive
CCCOC(=O)c1c(NC(=O)C2C3C=CC(C3)C2C(=O)O)sc2c1CCC(C)C2 (stereo unspecified)	PLK1 PBD block 5.32µM, VDR inhibitor inconclusive
COc1ccccc1CN=Cc1[nH]c2ccc(Br)c(Cl)c2c1O	FBPA coupling cs -44
COC(=O)[C@@]1(Cc2ccc(OC)cc2)[C@@H]2[C@@H](CC(=O)[C@H]2CC(=O)C(=O)N(C)C)CN1C(=O)c1ccccc1	none (no result: GALK inh)
COc1ccc(NC(=O)c2sc(=S)[nH]c2N)cc1	PLK1 PBD block inconclusive, VDR inhibitor 50µM
CNc1ccc(Br)cc(C(=O)/C=C/c2ccc(OC)cc2)c1=O	PLK1 PBD block inconclusive, USP1-UAF1 inh inconclusive, VDR inhibitor inconclusive
CCCSc1ncc(Cl)c(C(=O)Nc2sc3c(c2C(N)=O)CCCC3)n1	none (no result: FBPA coupling cs, PLK1 PBD block, GALK inh, USP2a block)
COc1cc(CNCc2ccncc2)ccc1OCC(N)=O	none (no result: FBPA coupling cs, GALK inh, USP2a block)
O=[N+]([O-])c1ccc(N/N=C/c2cccc(O)c2)cc1	none
COc1ccc(Cl)cc1/C=C1/C(=O)ON=C1C	PLK1 PBD block inconclusive, VDR inhibitor inconclusive
Cc1cccc(C(=O)Nc2scc(-c3ccc(Br)cc3)c2C(=O)O)c1	PLK1 PBD block 30µM (no result: FBPA coupling cs, GALK inh, USP2a block)
Nc1[nH]c(C(=O)c2ccccc2)c(-c2ccccc2C(F)(F)F)c1C(=O)NCc1cccc2ccccc12	none (no result: FBPA coupling cs, GALK inh, USP2a block, USP1-UAF1 inh, VDR inhibitor)
